From PubChem BioAssay AID847 (SRMLSC, 2007) come the findings set out here.

Among all 41,000 compounds or so, about 190 (0.46%) were called active. The sample as a whole holds a higher share of actives than the screen did. Values without a mark were called inactive.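 The calls were made as follows: active = viability at or below the median of all test compounds minus 3 SD, in both replicates if run twice (cut at about 45% in these data); inconclusive = duplicate replicates that disagree with each other; inactive = viability above that cutoff in every replicate.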

The term viability denotes a read-out of living cells in per cent, often relative to untreated cells.

This experiment can be described thus: SK-BR-3 proliferation inhibitors, primary screen, cell-based, human, 24 h (AID 847).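 Also: 100% = median untreated cell wells and 0% = median positive control drug.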 Particulars: SK-BR-3 viability, CellTiter-Glo ATP luminescence, at 10 µM, active compounds read low. A general note: In ATP-based viability assays light output follows the ATP content of the culture.
In the case of `Cc1ccn2cc(C(=O)NC3CCN(Cc4ccccc4)CC3)nc2c1`, the viability was 81%.
For `Cc1cc(C)cc(NC(=O)N2CCC(NC(=O)c3ccc(F)cc3)CC2)c1`, the viability was 103%.
Take `COc1ccc(C2CC(c3ccc(C)cc3)Nc3nc(N)nn32)cc1` (stereo not drawn): the viability was 102%.
As for `CN(C)c1ccc(CNC23CN4CN(CN(C4)C2)C3)cc1`, the viability is 99%.
Next, `O=C(NCCCNCc1ccccc1)c1ccc(/C=N/O)nc1`: 117%; `COC(=O)c1cn(-c2ccccc2)nc1-c1cccnc1`: 119%.
As to `O=C(NCc1cccnc1)c1cn(-c2ccccc2)nc1-c1cccs1`, the viability was 74.3%.
`CCC(=O)Nc1ccccc1C(=O)N1CCN(Cc2ccccc2)CC1`: the viability is 90.1%.
For the molecule `CCCc1nnc(NC(=O)c2cc(OC)cc(OC)c2)s1`, the viability is 81.5%.
Turning to `C=CCN1C(=O)C(O)(CC(=O)c2ccc(Cl)cc2)c2ccccc21` (stereo not drawn), the viability is 86.7%.
As to `COC(=O)Nc1c(C)n(C)n(-c2ccccc2)c1=O`, the viability is 104%.
Next, `COCCNC(=O)c1ccccc1-c1nc(-c2ccccc2Cl)no1`: 94.6%.
Under `COc1ccc(CCNC(=O)CSc2nc(C)nc3c2oc2ccccc23)cc1OC` stands 131%.
Next, `O=C1CCCc2c1[nH]c1ccc(Br)cc21`: 94.5%; `NC(=O)C1CCN(C2OC(=O)c3ccccc32)CC1` (stereo not drawn): 93.2%.
With `CCC(=O)Nc1cccc(NC(=O)CSc2nnnn2C2CCCC2)c1`, the viability is 69%.
Next, `CSc1nc(O)c(Cc2ccccc2)c(=O)[nH]1`: 88.2%.
On to `CCOC(=O)CNC(=O)CSc1nnc(-c2cccc(OC)c2)n1CC`, for which the viability is 104%.
As for `Cc1cnc(NC(=O)CSc2nnc(-c3ccc(Cl)cc3Cl)n2N)s1`, the viability is 88.8%.
For the molecule `CCc1ccccc1NC(=O)CSc1nnc([C@@H](NC(=O)OC(C)(C)C)C(C)CC)o1` (stereo partly drawn), the viability is 89.6%.
Take `O=C(CSc1ncccn1)NCCc1ccccc1`: the viability is 89.6%.
As to `C=CCSC1=C(C#N)C(c2cc(Br)c(O)c(OC)c2)CC(=O)N1` (stereo not drawn), the viability is 86.3%.
With `CCOC(=O)[C@H]1CCC[C@@H](NS(=O)(=O)c2ccc(NC(C)=O)cc2)C1`, the viability is 73.8%.
For the molecule `CCOC(=O)c1cnc(-n2nc(C)cc2C)nc1-n1nc(C)cc1C`, the viability is 108%.
Take `CC(C)=C(NC(=O)c1ccco1)C(=O)NCCc1nc2ccccc2[nH]1`: the viability is 122%.
As to `O=S(=O)(NCCNS(=O)(=O)c1ccccc1)c1ccccc1`, the viability was 87.2%.
On to `O=C(Cn1c(=O)sc2ccccc21)Nc1ccc2c(c1)OCCO2`, for which the viability was 78.4%.
`Cc1ccc2c(c1)c1ncn(CCC3=CCCCC3)c(=O)c1n2C`: the viability was 85.3%.
Under `CC(=O)Nc1cccc2c1[n+]([O-])c(C)c(C)[n+]2[O-]` stands 115%; under `Cc1nc2cc(-c3ccc(F)cc3)nn2c(N2CCOCC2)c1C`, 89.5%; under `O=C(CSc1nc(-c2ccco2)cc(C(F)(F)F)n1)N1CCc2ccccc2C1`, 113%.
Under `COc1ccccc1N1CCN(C(=O)c2ccc(S(=O)(=O)N3CCCCC3)cc2)CC1` stands 123%; under `O=C(CSc1nnnn1C1CCCC1)Nc1ccc2c(c1)OCCO2`, 42.5% (active); under `CCOC(=O)C1CCCN(C(=O)c2cncc(Br)c2)C1` (stereo not drawn), 89.5%.
With `C=CCNC(=O)c1ccc(C)c(Br)c1`, the viability was 74.5%.
Regarding `CSc1nsc(SC)c1NC(=O)OC1CCCCC1`, the viability is 106%.
Take `COc1cc(-c2nc(S(=O)(=O)c3ccc(Cl)cc3)c(N(C)C)o2)cc(OC)c1OC`: the viability was 75.4%.
Regarding `Cc1ccc(S(=O)(=O)N2CCC(C(=O)N[C@@H](C)C(=O)NCCc3ccccc3)CC2)cc1`, the viability was 100%.
With `CCOC(=O)Cc1csc(NC(=O)Nc2ccccc2)n1`, the viability was 111%.
Regarding `CC(=O)Nc1ccc(S(=O)(=O)Nc2cccc(NC(=O)C(C)(C)C)c2)cc1`, the viability is 84.7%.
As for `CCN1C(=O)CS/C1=N\c1nccs1`, the viability was 96%.
`CCc1nc2oc3ccccc3c(=O)c2c(=O)n1Cc1ccc(OC)cc1`: the viability is 84.3%.
Next, `O=C1Nc2ccccc2C12Nc1ccccc1S2` (stereo not drawn): 75.9%; `COc1ccc(N2CC(C)Cn3c2nc2c3c(=O)n(Cc3ccccc3F)c(=O)n2C)c(OC)c1` (stereo not drawn): 89.5%; `Cc1cccc(N2CC(C)Cn3c2nc2c3c(=O)n(CC(=O)OCc3ccccc3)c(=O)n2C)c1` (stereo not drawn): 72.3%.
Next, `OC(COc1ccccc1)Cn1cc(Br)cn1` (stereo not drawn): 74.7%; `Cc1ccc(C(=O)CS(C)(=O)=O)cc1`: 90.6%; `CCOC(=O)c1sc(NC(=O)c2cc(S(=O)(=O)N3CCOCC3)ccc2C)nc1C`: 88.3%.
In the case of `COC(=O)c1ccccc1NC(=O)CSc1ccccn1`, the viability is 81.2%.
As for `COc1ccc(CSc2nc(N3CCOCC3)c3c(c2C#N)CC(C)(C)OC3)cc1`, the viability was 76.6%.
On to `COc1ccc(C(=O)Cn2nnc(-c3ccc(N4CCOCC4)cc3)n2)cc1OC`, for which the viability is 88.3%.
Next, `CCOc1cccc(-c2nn3c(-c4ccccn4)nnc3s2)c1`: 116%; `c1nc(COc2nsnc2N2CCOCC2)cs1`: 90.4%.
On to `N=c1c2c3c(sc2ncn1N)CCCCC3`, for which the viability was 86%.
Next, `FC(F)(F)c1cccc(Nc2ncnc3ccccc23)c1`: 90.1%; `O=C(CCCC(=O)N(CC(=O)NC1CCCC1)Cc1ccccc1Cl)Nc1ccccn1`: 73.7%.
`CCCOC(=O)C1=C(C)NC2=C(C(=O)C(C(=O)OC)C(C)C2)C1c1ccc(N(C)C)cc1` (stereo not drawn): the viability was 89%.
As to `O=C(c1ccco1)N(Cc1nc2ccccc2c(=O)[nH]1)C1CCCC1`, the viability was 87.8%.
`Cc1ccc(C(C)C)c(OCc2nnc(SCC(=O)Nc3nccs3)n2C)c1`: the viability was 92.6%.
Take `O=S(=O)(O)c1nc2ccccc2n1Cc1ccc(Cl)cc1Cl`: the viability is 98.8%.
Regarding `COc1ccc(S(=O)(=O)N2CCC(C(=O)N3CCOCC3)CC2)cc1OC`, the viability is 101%.
Turning to `CC(=O)c1cc(-c2ccccc2)[nH]c1N1CCCC1`, the viability is 89.9%.
For the molecule `CCCOc1ccc(CN(CCO)CCO)cc1C(=O)OC`, the viability is 94.7%.
In the case of `O=S(=O)(c1ccccc1)N(CC(O)CN1CCCCC1)c1ccccc1` (stereo not drawn), the viability was 93%.
Next, `C=CCNc1nnc(C)c2ccccc12`: 94.2%; `CCOC(=O)Cn1c(SC)nc2sc3c(c2c1=O)CC(C)(C)OC3`: 93.7%.
Regarding `CSCCC(Nc1nc2ccccc2s1)C(=O)O` (stereo not drawn), the viability was 81.1%.
With `C=CCn1c(CSc2nc3ccccc3s2)nnc1SCC(=O)NCc1ccco1`, the viability was 125%.
Consider `CC(=O)N(CN1C(=O)C2CC=CCC2C1=O)c1cccc(Cl)c1` (stereo not drawn), for which the viability is 102%.
For `Cc1cc(C)c(NC(=O)CS(=O)CC(=O)Nc2cccnc2)c(C)c1` (stereo not drawn), the viability was 79.8%.
Turning to `CC(c1ccccc1)n1c(NCCCn2ccnc2)nc2c1c(=O)[nH]c(=O)n2C` (stereo not drawn), the viability is 62.8%.
For the molecule `CC(C)C(NC(=O)c1cccc(S(=O)(=O)N2CCOCC2)c1)C(=O)NCCc1ccccn1` (stereo not drawn), the viability is 84.8%.
Under `CCN(CC)C(=O)CSc1nnc(-c2cccc(OC)c2)o1` stands 88.1%; under `CCOc1ccccc1N(CC(=O)Nc1ccccc1C(=O)OC)S(C)(=O)=O`, 114%.
Regarding `CN1CCN(CC(=O)C23CC4CC(CC(C4)C2)C3)CC1`, the viability was 122%.
For the molecule `Cc1cc(NC(=O)CCC2COc3ccccc3O2)no1` (stereo not drawn), the viability is 94.5%.
Next, `COC(=O)c1cn(CC(=O)NCc2cccs2)c2ccccc12`: 108%; `CCN(CC)C(=O)CSc1nnc(-c2cnccn2)n1-c1ccc(C)cc1`: 112%.
Consider `O.O.O.O=S(=O)([O-])OC[C@H]1O[C@@H](O[C@]2(COS(=O)(=O)[O-])O[C@H](OS(=O)(=O)[O-])[C@@H](OS(=O)(=O)[O-])[C@@H]2OS(=O)(=O)[O-])[C@H](OS(=O)(=O)[O-])[C@@H](OS(=O)(=O)[O-])[C@@H]1OS(=O)(=O)[O-].[Al]`, for which the viability is 89.7%.
Regarding `Cc1nc2nc3c(cn2n1)C(=O)CC(c1ccccc1)C3` (stereo not drawn), the viability is 109%.
Regarding `Cc1nc2nc(CSc3nc4ccccc4s3)cc(=O)n2[nH]1`, the viability is 94.5%.
Regarding `CCCN1C(=O)C(NC(C)=O)c2cc(OC)ccc21` (stereo not drawn), the viability was 88.1%.
Next, `O=C(Nc1nn(Cc2ccccc2F)cc1Br)c1cccs1`: 98.6%; `CCc1nnc(NC(=O)CSc2nnc(COc3ccc(C#N)cc3)n2-c2ccccc2)s1`: 86%.
Turning to `Cc1ccc(C(=O)NCCNS(=O)(=O)c2ccccc2)cc1`, the viability is 104%.
Under `Cc1ccc(N(CC(O)CN2CCCC2)S(=O)(=O)c2ccccc2)cc1` (stereo not drawn) stands 84.9%; under `CCCC(C)n1[nH]c(=O)c2c(C)cc(C)nc21` (stereo not drawn), 87%.
`c1ccc(-c2[nH]ncc2-c2nc3ccccc3[nH]2)cc1`: the viability was 42.9% (active).
For the molecule `Cc1sc2c(c1C)c(=O)n(-c1ccccc1)c1nncn21`, the viability is 90.1%.
On to `O=C(Cc1cccs1)N1CCCC(c2nc(-c3ccc(S(=O)(=O)N4CCCC4)cc3)no2)C1` (stereo not drawn), for which the viability is 72.5%.
Consider `O=C(NCC1CCCO1)C(C(=O)c1ccccc1)n1cc(Cl)ccc1=O` (stereo not drawn), for which the viability is 87.7%.
`COc1cccc(-c2nc(S(=O)(=O)c3ccccc3)c(N3CCOCC3)o2)c1`: the viability was 83.1%.
On to `N#Cc1c(NC(=O)CSc2nc3ccccc3c(=O)n2Cc2ccco2)sc2c1CCCC2`, for which the viability is 72.2%.
Under `Clc1ccc(CSc2nnc([C@@H]3CCCN3)o2)cc1` stands 80.8%; under `CCOc1ccccc1NC(=O)CCc1ccc(C)o1`, 103%; under `O=C(c1cccs1)N(C(=O)c1cccs1)c1ccccn1`, 75%.
For `CCOC(=O)c1nc(N)sc1C(=O)OCC`, the viability is 82.9%.
Regarding `CSCC[C@H](NC(=O)NCCc1ccc(F)cc1)C(=O)O`, the viability is 79.6%.
Next, `COCCCNC(=O)c1c(F)c(F)c(F)c(F)c1F`: 79.3%; `CCOC(=O)N1CCN(C(=O)CN(c2ccc(C)c(C)c2)S(=O)(=O)c2ccccc2)CC1`: 124%; `CCCCNc1nc2c(c(=O)[nH]c(=O)n2C)n1CCOc1ccccc1`: 114%.
`CCCCn1c(SCC(=O)N2CCC(C(=O)OCC)CC2)nc2cc(S(N)(=O)=O)ccc21`: the viability is 89.6%.
Under `O=C(c1cccc(C(=O)N2CCc3ccccc32)n1)N1CCc2ccccc21` stands 101%.
